According to PubChem BioAssay (Tox21):
Records with an inconclusive call do not appear. Active and inactive are the calls of the source. Calls come from the whole dose curve; as a rule, active = well fitted cell-killing curve with a large enough effect in the repeat runs; inconclusive = weak or mixed curves, or effect the other way; inactive = no such curve, though single readings can be large or run the other way.

assay: qHTS assay to identify small molecule agonists of the estrogen receptor alpha (ER-alpha) signaling pathway in the presence of an antagonist - cell viability counter screen (AID 1259386); settings: VM7Luc4E2 viability, CellTiter-Fluor fluorescence, 22 h; series mostly up to 92.4 µM; activity change, negative = cytotoxicity: at the top concentration;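 note: cells exposed to compounds for 22 h at 37 °C before the viability read; nearly all actives have a fitted effect of over 30% in size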
Excerpt: National Center for Advancing Translational Sciences [NCATS]
NIH Chemical Genomics Center [NCGC]
U.S. Environmental Protection Agency [EPA]
National Institutes of Environmental Health Sciences [NIEHS]
National Toxicology Program [NTP]
U.S. Food and Drug Administration [FDA]
Estrogen receptor (ER), a member of nuclear hormone receptor plays an important role in development, metabolic homeostasis and reproduction. Two subtypes of ER, ER-alpha and ER-beta, have similar expression patterns with some uniqueness in both types. Endocrine disrupting chemicals (EDCs) and their interactions with steroid hormone receptors like ER causes disruption of normal endocrine function. Therefore, it is important to understand the effect of environmental chemicals in ER signaling pathway. For identifying ER agonists, VM7Luc4E2 cell line has been used in the current assay.
VM7Luc4E2 cell line (provided by Denison MS, University of California) endogenously expresses full-length ER-alpha and is stably transfected with a plasmid containing four estrogen responsive elements (ERE) upstream of a luciferase reporter gene. This current screening for measuring luciferase reporter gene activity using VM7Luc4E2 cells against Tox21 10K library collection is a confirmation study on agonist mode screening in presence of ER-antagonist (ICI-182,780) at 10.0nM final concentration. The cytotoxicity of the compounds was tested in parallel by measuring the cell viability using CellTiter-Fluor assay system (Promega, Madison, WI) in the same wells.
Tox21 Assay Protocol Summary:
VM7Luc4E2 cells were cultured in phenol red free assay medium containing 10% charcoal stripped FBS for 5 days prior to the assay. The cells were dispensed at 4,000 cells in 4uL of assay medium per well into white wall/solid-bottom 1536-well plates (Corning Life Sciences, Corning, NY) using a Multidrop Combi (Thermo Fisher Scientific Inc., Waltham, MA) dispenser. After the assay plates were incubated at 37C and 5% CO2 for 24hr, 1uL of 10.0nM (final concentration) ICI-182,780 or assay buffer was added using two separate tips of Flying Reagent Dispenser (FRD, Aurora Discovery, San Diego, CA). Then 23nL of compounds dissolved in DMSO at 15 concentrations and positive controls or DMSO only was transferred to the assay plates by a Pintool station (Wako, San Diego, CA). The assay plates were incubated at 37C and 5% CO2 for 22hr. After 21hr incubation at 37C, 1uL/well CellTiter-Fluor reagent (Promega Corporation, Madison, WI) was added to each well using FRD and after 1hr incubation at 37C and 5% CO2, the fluorescence signal was measured on ViewLux plate reader (PerkinElmer, Shelton, CT).
% is set by controls: 0 for no effect and ±100 for the full control effect; potency is the fitted concentration of half-maximal effect.

SMILES	activity change, negative = cytotoxicity	Potency
O=C(CS)OCCOC(=O)CS	-1.35% (inactive)	–
Cc1c(C(=O)NN2CCCCC2)nn(-c2ccc(Cl)cc2Cl)c1-c1ccc(Cl)cc1	1.17% [at 42.5 µM] (inactive)	–
CC1=CC(O)CC(C)(C)C1 (stereo not given)	2.91% (inactive)	–
CN(C(=O)C(Cl)Cl)c1ccc(OC(=O)c2ccco2)cc1	0.27% [at 42.5 µM] (inactive)	–
Cc1ccc(/C=N/n2c(-c3ccccc3)csc2=S)cc1	-3.41% [at 42.5 µM] (inactive)	–
CCCOC(=O)c1ccc(C(=O)OCCC)nc1	8.94% (inactive)	–
C/C=C(\C)C(=O)OCCC(C)CCC=C(C)C (stereo not given)	1.38% (inactive)	–
Nc1ccc(S(=O)(=O)O)cc1	2.41% (inactive)	–
CCCCCC=CCC=CCCCCCCCC(=O)OCC	2.61% [at 42.5 µM] (inactive)	–
O=C(C(=O)c1ccccc1)c1ccccc1	0.299% (inactive)	–
COCC(O)CO (stereo not given)	-0.769% (inactive)	–
O=C(O)c1cccnc1C(=O)O	3.99% (inactive)	–
OC(CCCN1CCCCC1)(c1ccccc1)c1ccccc1	-11.5% [at 42.5 µM] (inactive)	–
CCC(=O)OC/C=C/c1ccccc1	–	inactive
CC(=O)[C@H]1CC[C@H]2[C@@H]3C=CC4=CC(=O)CC[C@@]4(C)[C@@H]3CC[C@]12C	0.996% [at 42.5 µM] (inactive)	–
O=C(O)Cc1ccc(-c2ccccc2)cc1	0.894% [at 42.5 µM] (inactive)	–
CCCCCCCCCCCC[N+](C)(C)CCCS(=O)(=O)[O-]	4.06% (inactive)	–
Cc1cc2nc3ccc(=[N+](C)C)cc-3sc2cc1N	–	29.8 µM (active)
ON(Cc1ccccc1)Cc1ccccc1	0.272% (inactive)	–
Cc1occc1C(=O)Nc1ccc(C(=O)N2CCC(F)(F)/C(=C\C(=O)N3CCC(N4CCCCC4)CC3)c3ccccc32)cc1	-10.4% [at 42.5 µM] (inactive)	–

SMILES	activity change, negative = cytotoxicity	Potency
CCCCC(CC)COC(=O)COc1ccc(Cl)cc1C (stereo not given)	2.01% (inactive)	–
CCCCC/C(=C\c1ccccc1)CO	1.03% (inactive)	–
CCc1c2c(nc3ccc(OC(=O)N4CCC(N5CCCCC5)CC4)cc13)-c1cc3c(c(=O)n1C2)COC(=O)[C@]3(O)CC	-0.228% [at 42.5 µM] (inactive)	–
NC(=O)N(O)[C@@H]1COc2cc(OCc3ccccc3)ccc21	-5.85% (inactive)	–
Cc1oc(C)c(C(=O)Nc2ccccc2)c1C	-14.8% (inactive)	–
O=C(O)c1snc(Cl)c1Cl	0.565% (inactive)	–
CC(=O)CC(c1ccc([N+](=O)[O-])cc1)c1c(O)c2ccccc2oc1=O (stereo not given)	-10.1% [at 42.5 µM] (inactive)	–
O=C(O)c1cccc(O)c1	0.802% (inactive)	–
CC(C)(C)C(=O)C(Oc1ccc(Cl)cc1)n1ccnc1 (stereo not given)	-3.87% [at 42.5 µM] (inactive)	–
O=Cc1c(Cl)cccc1Cl	0.785% (inactive)	–
CCCOc1ccc(S(=O)(=O)N2CCN(CC)CC2)cc1-c1nc2c(CC)n(Cc3ccccn3)nc2c(=O)[nH]1	-6.14% (inactive)	–
Oc1cc(O)c(Cl)cc1Cl	0.537% (inactive)	–
CC(C)(O)c1ccccc1CC[C@@H](SCC1(CC(=O)O)CC1)c1cccc(/C=C/c2ccc3ccc(Cl)cc3n2)c1	6.08% [at 42.5 µM] (inactive)	–
C=CC(C)=CCC=C(C)C	-5.45% (inactive)	–
C=CCNc1nc(NCC=C)nc(N2CCN(C(c3ccc(F)cc3)c3ccc(F)cc3)CC2)n1	-2.29% [at 42.5 µM] (inactive)	–
c1cc[c]([Bi]([c]2ccccc2)[c]2ccccc2)cc1	0.303% (inactive)	–
CC(=O)Nc1ccc(N)cc1	-0.165% (inactive)	–
OCCSc1ccccc1	-7.69% (inactive)	–
CC(C)(CCl)c1ccccc1	-2.9% (inactive)	–
CNCCCC1c2ccccc2C=Cc2ccccc21	5.23% [at 42.5 µM] (inactive)	–
